Test results: PubChem BioAssay (EPA / NIEHS)
More than one record can exist for a structure, and the calls need not agree. The source made the active and inactive calls. Rule for the calls: active = hit-call score of the fitted dose curve at least 0.9, where 1 is the maximum; inactive = score below 0.9.

biological target: Hepatocyte nuclear factor 6 (Homo sapiens) (UniProt Q9UBC0); assay: ATG_HNF6_CIS: Attagene CIS-FACTORIAL HepG2 Assay for human Hepatocyte Nuclear Factor 6 (HNF6) (AID 2282952); settings: HepG2 Attagene cis-factorial HNF6 reporter transcription; actives raise or lower the signal
Sequence (Q9UBC0 whole entry, looked up): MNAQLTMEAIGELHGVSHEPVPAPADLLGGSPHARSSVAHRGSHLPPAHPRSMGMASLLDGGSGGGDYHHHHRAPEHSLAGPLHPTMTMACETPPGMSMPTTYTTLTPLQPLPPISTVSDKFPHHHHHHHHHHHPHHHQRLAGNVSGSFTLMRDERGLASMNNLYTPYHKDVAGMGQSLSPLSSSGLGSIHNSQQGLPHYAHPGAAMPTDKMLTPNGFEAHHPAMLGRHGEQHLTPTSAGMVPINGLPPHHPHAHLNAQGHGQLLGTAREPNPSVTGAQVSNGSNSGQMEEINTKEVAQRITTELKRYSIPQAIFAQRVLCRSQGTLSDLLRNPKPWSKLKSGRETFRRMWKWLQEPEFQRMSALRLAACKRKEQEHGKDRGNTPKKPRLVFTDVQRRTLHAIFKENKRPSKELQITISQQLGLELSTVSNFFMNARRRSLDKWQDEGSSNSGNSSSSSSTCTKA
Description: ATG_CIS is a cell-based, multiplexed-readout assay that uses HepG2, a human liver cell line, with measurements taken at 24 hours after chemical dosing in a 24-well plate.ATG_HNF6_CIS is one of 52 assay component(s) measured or calculated from the ATG_CIS assay. It is designed to make measurements of mRNA induction, a form of inducible reporter, as detected with fluorescence intensity signals by Reverse transcription polymerase chain reaction (RT-PCR) and Capillary electrophoresis technology.Data from the assay component ATG_HNF6_CIS was analyzed into 1 assay endpoint. This assay endpoint, ATG_HNF6_CIS, was analyzed with bidirectional fitting relative to DMSO as the negative control and baseline of activity. Using a type of inducible reporter, measures of mRNA for gain or loss-of-signal activity can be used to understand the reporter gene at the transcription factor-level as they relate to the gene ONECUT1. Furthermore, this assay endpoint can be referred to as a primary readout, because this assay has produced multiple assay endpoints where this one serves a reporter gene function. To generalize the intended target to other relatable targets, this assay endpoint is annotated to the dna binding intended target family, where the subfamily is homeobox protein.
Human liver HepG2 cells are transiently transfected with multiple reporter transcription units (MRTUs) in 6-well plates using FuGene 6 reagent (Roche; 3 ml FuGene/1 mg DNA). The MRTU constructs are regulated by a cis-regulating element (promoter). […] A major difference between the CIS and TRANS system is that in CIS activities of endogenous TFs are measured, whereas the TRANS assay evaluates changes in activities of exogenous, chimeric NR-Gal4 proteins. […] At the end of 24 hour incubation, total RNA was isolated using TriZol reagent (Invitrogen). The isolated RNA is then reverse-transcribed using oligo(dT) primer and Mo-MLV reverse transcriptase (Invitrogen) with DNAse I (Ambion) treatment for 30 min. The one-tenth of the produced cDNA was amplified by PCR using Taq DNA polymerase (Invitrogen) and two reporter sequence-specific primers. The PCR products were fluorescently labeled by primer extension with 6-arboxyfluorescein (6-FAM) 5'-labeled reporter sequence-specific primer (2 min at 95 C, 20 s at 68 C and 10 min at 72 C) and these products were digested with 5U of HpaI (New England Biolabs) for 2h at 37 C. The fragments were purified using Qiaquick PCR columns (Qiagen), analyzed on an ABI 3130xL genetic analyzer (Applied Biosystems) with peak positions identified by using a set of X-rhodamine (ROX)-labeled MapMarker1000 molecular weight standards (BioVentures). The raw capillary electrophoresis data was processed using Attagraph software (Attagene).

Structure (SMILES)	outcome	AC50
CC1CN1P(=O)(N1CC1C)N1CC1C (stereo not given)	inactive	–
COC(=O)c1sccc1S(=O)(=O)NC(=O)Nc1nc(C)nc(OC)n1	inactive	–
[O-][Cl+2]([O-])O	inactive	–
C[C@]12CCC(=O)C[C@@H]1CC[C@@H]1[C@@H]2CC[C@]2(C)[C@@H](O)CC[C@@H]12	inactive	–
O=CC=O	inactive	–
CCC[CH2][Sn]([CH2]CCC)([CH2]CCC)[O]C(=O)c1ccccc1	inactive	–
O=C1C2(Cl)C3(Cl)C4(Cl)C(Cl)(Cl)C5(Cl)C3(Cl)C1(Cl)C5(Cl)C24Cl (stereo not given)	inactive	11.1 µM (active)
Cc1ccc(N)cc1Cl	inactive	–
N#Cc1ccccn1	inactive	–
CCSC(C)CC1CC(=O)C(C(CC)=NOC/C=C/Cl)=C(O)C1 (stereo not given)	inactive	–
ClCCBr	inactive	–
CC1(C)CCC(Cc2ccc(Cl)cc2)C1(O)Cn1cncn1 (stereo not given)	inactive	–
CC(=O)C=C(C)C	inactive	–
CC(C)(c1ccccc1)c1ccc(O)c(C(C)(C)c2ccccc2)c1	inactive	–
COC[C@H](C)N(C(=O)CCl)c1c(C)csc1C	inactive	–
N#CCCO	inactive	–
C[C@@H]1C[C@@H]([C@H](O)CC2CC(=O)NC(=O)C2)C(=O)[C@@H](C)C1	inactive	–
CN(C)N=O	inactive	–
COC(=O)Cc1ccccc1	inactive	–
O=S(=O)(c1ccc(Cl)cc1)c1ccc(Cl)cc1	inactive	–

Structure (SMILES)	outcome	AC50
C=C(C)C#N	inactive	–
O=C/C=C/c1ccccc1	inactive	–
CC(=[OH+])/C=C(/C)[O-].CC(=[OH+])/C=C(/C)[O-].CC(=[OH+])/C=C(/C)[O-].[Fe]	inactive	–
CC(=O)[O][Hg][c]1ccccc1	inactive	–
CCCCCCCCc1ccc(O)cc1	inactive	–
CCCCCCCCC(=O)NCc1ccc(O)c(OC)c1	inactive	–
CN(C)P(=O)(N(C)C)N(C)C	inactive	–
O=Cc1cccc(Oc2ccccc2)c1	inactive	–
CCC(C)c1cccc(C(C)CC)c1O (stereo not given)	inactive	–
Clc1ccc(C2(Cn3cncn3)CC(Br)CO2)c(Cl)c1 (stereo not given)	inactive	–
CCc1ccccc1C	inactive	–
C=CCc1ccc(OC)cc1	inactive	–
CCCCCCCCCl	inactive	–
CC(C)OC(=O)Nc1ccccc1	inactive	–
O=C(O)C(F)(F)C(F)(F)C(F)(F)C(F)(F)C(F)(F)C(F)(F)C(F)(F)C(F)(F)C(F)(F)C(F)(F)F	inactive	–
Cc1cc(Cl)ccc1O[C@H](C)C(=O)O	inactive	–
CCc1ccccc1N	inactive	–
c1ccc(N=NNc2ccccc2)cc1	inactive	–
OCc1ccco1	inactive	–
